# Bioassay records (PubChem)
# Sampled rows, rich in hits. Any-hit rate of the full collection: about 3.3%.
# p47phox inh = blocks human p47phox regulatory protein of NADPH oxidases. actives 0.53% (n = 220,000). P14598. p47phox/p22phox peptide binding, fluorescence polarization, 2 h. AID 1274. inhibition, % at 24.7 µM;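 further: 0% = p47phox with labelled peptide and 100% = labelled peptide alone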
# eIF4E-4G inh = eIF4E/eIF4G interaction inhibition in translation initiation. TR-FRET eIF4E-eIF4GI(517-606) binding, 2 h. inhibition, % at 21.7 µM. actives 0.37% (n = 220,000). AID 782;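 further: 0% = full FRET control wells and 100% = background wells lacking eIF4GI fragment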
# 14-3-3 Bad PPI = disrupts binding of bovine 14-3-3 zeta to phospho-Bad peptide; P63103; TR-FRET 14-3-3zeta/Dy647-pBad peptide displacement, 1 h; inhibition, % at 21.7 µM; actives 0.71% (n = 220,000); AID 781;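 active means inhibition above about 70%, limit read from the data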;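 further: 0% = full 14-3-3 plus peptide FRET controls and 100% = background without 14-3-3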
# Target sequence (P63103 whole entry, looked up): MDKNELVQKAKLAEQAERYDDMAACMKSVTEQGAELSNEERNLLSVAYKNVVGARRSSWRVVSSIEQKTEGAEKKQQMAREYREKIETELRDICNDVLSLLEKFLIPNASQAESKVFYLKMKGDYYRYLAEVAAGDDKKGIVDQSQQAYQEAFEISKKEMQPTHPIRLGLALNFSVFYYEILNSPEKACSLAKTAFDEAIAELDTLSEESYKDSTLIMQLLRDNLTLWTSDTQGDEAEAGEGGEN
# Bim-Mcl-1 = inhibitors of Bim-Mcl-1 interaction, human; Q07820; Bead-based flow cytometry, Bim peptide-Mcl-1 binding; inhibition, % at 10 µM; actives 0.1% (n = 190,000); AID 1009; in the data active means inhibition above about 40%;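 further: 0% = no compound tracer wells and 100% = peptide blocker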
# Target sequence (Q07820 whole entry, looked up): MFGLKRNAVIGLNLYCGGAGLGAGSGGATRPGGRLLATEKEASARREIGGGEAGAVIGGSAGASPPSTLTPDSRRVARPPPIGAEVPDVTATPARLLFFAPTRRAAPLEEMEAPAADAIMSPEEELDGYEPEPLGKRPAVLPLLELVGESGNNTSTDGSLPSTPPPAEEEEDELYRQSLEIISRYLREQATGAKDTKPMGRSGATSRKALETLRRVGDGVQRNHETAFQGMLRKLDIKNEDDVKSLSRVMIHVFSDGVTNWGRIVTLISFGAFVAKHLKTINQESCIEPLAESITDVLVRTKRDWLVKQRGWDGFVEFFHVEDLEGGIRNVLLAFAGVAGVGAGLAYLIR
# Mcl1 Bid PPI = disrupts binding of human Mcl-1 to Bid peptide; actives 0.97% (n = 220,000); TR-FRET Mcl-1/Bid-Dy647 peptide binding, 1536-well; Q07820; inhibition, % at 21.7 µM;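 active means compounds that cut the binding signal by more than half at the single screening dose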;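 further: His-tagged Mcl-1 with europium anti-His antibody binding Bid BH3 peptide; 0% = Mcl-1 plus peptide wells and 100% = peptide-only wells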
# Mcl1 Noxa PPI = Mcl-1/Noxa interaction inhibition | Q07820 | TR-FRET Mcl-1/Noxa peptide binding, 2 h | inhibition, % at 21.7 µM | actives 1.5% (n = 220,000) | AID 1022;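 active means compounds that cut the protein-peptide binding signal by more than 50% relative to plate controls in a single-dose test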;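 further: His-tagged Mcl-1 with rhodamine Noxa BH3 peptide and terbium anti-His antibody; 0% = Mcl-1 plus Noxa peptide wells and 100% = peptide-only wells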
# * hit, by the source's call; · = no result given; [ ] = another dose, or the depositor's remark.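 How the source made its calls, unless noted: active means inhibition above about 30% (limit read from the data); inactive means the rest.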
SMILES,p47phox inh,eIF4E-4G inh,14-3-3 Bad PPI,Bim-Mcl-1,Mcl1 Bid PPI,Mcl1 Noxa PPI
Cc1ccccc1C(=O)Nc1ccc(C(=O)N/N=C/c2ccc(F)cc2)cc1,-3,-5,14,-19,6,17
Cc1nccc(-c2cc(-c3ccc(Cl)cc3Cl)no2)n1,-2,0,-1,·,5,-10
N=c1c2ccccc2nnn1-c1ccc(C(F)(F)F)cc1,15,5,23,0,-4,26
OCCC1CN(Cc2cccc3nccnc23)CCN1Cc1ccc(F)cc1 (centres undefined),7,2,0,·,-18,23
Cc1ccc(NCC(=O)N/N=C/c2ccncc2)cc1,-14,1,-7,1,-69,13
CN(C1=NC(=O)CS1)c1ccc(O)cc1,-16,-4,2,·,97*,-6
Cc1ccc(/C=C2/SC(=O)NC2=S)o1,25,6,6,0,-55,77*
CCSc1ncc(Cl)c(C(=O)Nc2sc3c(c2C(=O)NCc2cccnc2)CCCC3)n1,7,-11,58,44*,59*,27
Cc1ccc(CN2C(=O)N/C(=C/c3ccc(-c4ccc(C(=O)O)cc4)o3)C2=O)cc1,-36,10,20,·,-58,66*
COc1ccc(C(=O)Nc2ccccc2C(=O)NC(Cc2ccc(O)cc2)C(=O)NNC(=O)c2ccc(C)cc2)cc1 (centres undefined),19,17,79*,-1,57*,-114
C#CCOCCOCCOCCNc1nc(N2CCN(C(=O)[C@H](CCCCN)n3cc([C@@H](N)C(C)CC)nn3)CC2)nc(N2CCN(C(=O)[C@H](Cc3cc4ccccc4[nH]3)n3cc([C@@H](N)CC(C)C)nn3)CC2)n1 (some centres undefined),·,-4,23,-1,50,34
C=CCOC(=O)/C(=C\c1ccccc1)NC(=O)c1ccc(C)cc1,-3,-1,0,1,-17,117*
CC(C)(C)c1ccc(C(=O)NNC(=O)C2CCCCC2)cc1,31*,2,0,-2,-3,15
COc1ccc(Oc2ccc(/C=C/C(=O)c3ccc(O)cc3)cc2[N+](=O)[O-])cc1,-24,-2,-4,-3,13,4
CN(C)S(=O)(=O)c1cccc(N=C2NN=C(c3ccccc3)CS2)c1,-16,-5,4,-2,-36,34
O=C(Nc1ccc(OC(F)F)c(Cl)c1)Nc1ccc2c(c1)OCO2,7,-1,5,-5,1,21
COC(=O)c1ccccc1NC(=O)COC(=O)c1ccc(C)c(NC(=O)c2ccco2)c1,-32,86*[fluorescence artefact?],89*[fluorescence artefact?],0,-16,-13
COc1cc(C2N(c3ccc(Cl)cc3)C(=O)C3CCCN32)cc(OC)c1OC (centres undefined),-22,2,-1,1,-13,0
Cc1ccccc1C(=O)Nc1ccc(C(=O)N/N=C/c2ccc(O)c(Br)c2)cc1,-34,3,-6,1,-32,58*
O=C1C2CC=C(Cl)CC2C(=O)N1CCCCCCN1C(=O)C2CC=C(Cl)CC2C1=O (centres undefined),-28,13,11,1,-27,55*
Cc1ccc2nc(SC(C)C(=O)NC3CCCc4ccccc43)[nH]c2c1 (centres undefined),-2,4,-5,-4,84*,11
CCN(CC)c1ccc(-c2n[nH]c(=S)n2-c2ccccc2)cc1,5,-3,-18,-7,-50,22
CCN(CC)c1nc(N)nc(N(c2ccccc2)c2ccccc2)n1,-17,0,0,79*,-4,-4
O=c1nc2s/c(=C\c3ccco3)c(=O)n2nc1Cc1ccc(F)cc1,-17,7,-5,-2,-31,65*
CC1CCN(CCCn2c(=S)[nH]c3c(sc4ccc([N+](=O)[O-])cc43)c2=O)CC1,0,1,-8,1,-41,48
SMILES,p47phox inh,eIF4E-4G inh,14-3-3 Bad PPI,Bim-Mcl-1,Mcl1 Bid PPI,Mcl1 Noxa PPI
Cc1cc2nnc(SCC(=O)N3C(C)CCCC3C)n2c(N)n1 (centres undefined),54*,-3,6,0,-6,1
CCCCn1nc2cc(C(=O)NCc3cc(C(F)(F)F)cc(C(F)(F)F)c3)ccc2c1OC,-11,·,·,-1,-11,15
C/C(CCc1ccc2c(c1)OCO2)=N\NC(=O)c1ccccc1,-1,-2,4,-2,-7,15
O=C(CCC1CCCN(c2ncccn2)C1)NCc1ccc(F)c(F)c1 (centres undefined),9,1,5,-2,-1,14
COc1cc(OC)c2ccc(=O)oc2c1C(CCN1CCN(c2ccccc2)CC1)c1ccc(N(C)C)cc1 (centres undefined),94*,-3,-1,·,-135,5
O=C1CN(C(=O)c2ccc(Cl)c(S(=O)(=O)N3CCc4ccccc43)c2)c2ccccc2N1,-25,8,1,·,-48,3
Cn1c(=O)c2[nH]c(N=Nc3ccc(N)cc3N)nc2n(C)c1=O,-30,0,-5,·,-124,41
Cc1ccccc1NC(=O)c1ccccc1NC(=O)CCC(=O)O,-5,22,-2,-5,-27,2
CCn1c2ccccc2c2cc(/C=N/NC(=O)c3cc(O)cc(O)c3)ccc21,-46,2,7,-2,-13,63*
CCCCn1nc2cc(C(=O)NCc3ccc(OC(F)(F)F)cc3)ccc2c1OC,-7,8,71*,-2,-13,15
Cc1nc(N2CCN(c3ccccc3)CC2)[nH]c(=O)c1Cc1ccccc1,2,3,92*,0,-16,-11
COc1cccc(/C=C/C(=O)c2ccc(NC3=NCCCS3)cc2)c1,-18,-2,3,-25,9,57*
CC(C)Cn1c(N)c(C(=O)COC(=O)c2ccccc2Cl)c(=O)n(C)c1=O,0,-2,0,0,-9,61*
O=C(Nc1sc2c(c1C(=O)O)CCC2)c1ccccc1,-13,12,83*,-1,72*,32
COc1cc2c(cc1OC)C(c1ccccc1F)OC(=O)C2 (centres undefined),-2,-4,-5,96*,-8,10
Cn1nc(CC(=O)Nc2ccc(N3CCN(C(=O)OC(C)(C)C)CC3)cc2)c2ccccc2c1=O,31*,-3,25,0,13,29
O=C(Nc1sc2c(c1C(=O)O)CCCCC2)c1ccccc1,11,-6,-11,-12,-7,24
COc1ccc(/C=C2\CCCC3C2=NN(C(=O)CSc2n[nH]c(N)n2)C3c2ccc(OC)cc2)cc1 (centres undefined),-2,-2,5,1,-8,12
Cc1cc(C)c(S(=O)(=O)NCC2CCC(C(=O)NCCCN3CCOCC3)CC2)c(C)c1 (centres undefined),39*,7,-8,-3,16,21
COc1ccc(S(=O)(=O)N2CCC(C(=O)NCc3cccc(OC)c3)CC2)cc1,-11,47*,-3,1,-2,-3
Cc1c(NC(=O)COC(=O)CCC(=O)c2ccc(Cl)cc2)c(=O)n(-c2ccccc2)n1C,0,3,-3,-3,-3,3
CCOC(=O)CSC1=NC(=O)/C(=C/c2ccc(OC)cc2)S1,-36,1,2,30,31,44
